The source of these data is PubChem BioAssay AID651784 (National Center for Advancing Translational Sciences (NCATS), 2012).

Inconclusive results are not listed. Activity calls are given as the source filed them. Calls come from the whole dose curve; as a rule, active = well fitted inhibition curve with a large enough effect; inconclusive = small, poorly fitted or top-dose-only effect; inactive = no such curve, though single readings can be large or run the other way.
Potency is the fitted concentration of half-maximal effect.

This test in a line: Acumen qHTS Assay for Inhibitors of the mTORC1 Signaling Pathway in MEF (Tsc2-/-, p53-/-) Cells: Hit Validation.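 For activity change, negative = inhibition: cells exposed to compound for 24 hours; plate controls were DMSO for no effect and 7.5 nM rapamycin control for full effect.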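 Note: phospho-rpS6 Ser235/236 immunofluorescence normalized to propidium iodide cell count; nearly all actives have a fitted effect of over 65% in size.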 Particulars: Acumen imaging; activity change, negative = inhibition: at 37.3 µM (top of the series). In general terms: Quantitative high-throughput screening tests each substance at several concentrations.
`C=CCc1c(C)nc2nc(SCC(=O)Nc3ccc(C)c(C)c3)nn2c1C`: the activity change, negative = inhibition was -88.7%. Take `O=C(COc1ccccc1-c1nc(-c2ccccc2)no1)Nc1cccc([N+](=O)[O-])c1`: the Potency was 1.04 µM (active). As to `COc1ccc(C2=NS(=O)(=O)N(C)C(C(=O)Nc3ccc(OC(F)(F)F)cc3)=C2)cc1`, the activity change, negative = inhibition turned out to be 2.76%.

Take `CCN(CC)CCn1c(=N)n(CC(O)COc2ccccc2C)c2ccccc21` (stereo not drawn): the Potency is 4.65 µM (active). As for `Cc1ccc(OCC(O)Cn2c(=N)n(CCN3CCCCC3)c3ccccc32)cc1` (stereo not drawn), the Potency was 10.4 µM (active).

In the case of `Cc1cccc(-n2nnnc2S(C)(=O)=O)c1`, the activity change, negative = inhibition is -92%. Consider `Cc1ccccc1OCCn1c(=N)n(C(C)C)c2ccccc21`, for which the Potency was 8.26 µM (active). For the compound `CCC(Sc1nncn2c1cc1oc(C)cc12)C(=O)Nc1ccc(F)cc1` (stereo not drawn), the activity change, negative = inhibition came to 12.3%. Consider `Cc1ccc(C)c(NC(=O)c2nc(S(=O)(=O)Cc3ccc(F)cc3)ncc2Cl)c1`, for which the activity change, negative = inhibition is -90.5%. Turning to `Cc1ccc(C(C)C)c(OCC(=O)Nc2cc(-c3nc4ccccc4[nH]3)ccc2C)c1`, the activity change, negative = inhibition was -3.97%. With `O=C(NCc1ccccc1)c1nc(S(=O)(=O)Cc2ccccc2)ncc1Cl`, the Potency was 5.85 µM (active). Regarding `Cc1cccc(OCC(O)Cn2c(=N)n(CCN3CCCCC3)c3ccccc32)c1` (stereo not drawn), the Potency was 5.85 µM (active).

On to `NC(=O)c1ccc(-c2nc(-c3ccc4c(c3)OCO4)c(-c3ccccn3)[nH]2)cc1`, for which the activity change, negative = inhibition was -5.7%. For `Cc1cccc(C)c1Nc1sc(C(=O)c2ccccc2)c(N)c1S(=O)(=O)c1ccccc1`, the Potency is 2.61 µM (active). As for `CCN(CCCNC(=O)c1cc2c(=O)[nH]c3ccc(C)cc3c2s1)Cc1ccccc1`, the activity change, negative = inhibition was -139%. With `COc1ccc(CNC(=O)C2CCN(c3nc4ccc(C)cc4[nH]3)CC2)cc1`, the activity change, negative = inhibition came to 22.4%. As to `CCS(=O)(=O)c1ncc(Cl)c(C(=O)N(Cc2ccccc2)c2ccc(OC)cc2)n1`, the Potency is 2.93 µM (active). For the compound `CC(C)Oc1ccc(CNC(=O)c2ccc3nc(SCc4ccc(F)cc4)n(C)c3c2)cc1`, the activity change, negative = inhibition is -8.96%. In the case of `CCOc1cccc(C2CC(=O)Nc3cc4c(cc32)OCCO4)c1` (stereo not drawn), the activity change, negative = inhibition was -113%. Take `O=C(CCS(=O)(=O)c1nc(-c2cccs2)cc(C(F)(F)F)n1)Nc1cccc(O)c1`: the activity change, negative = inhibition was -112%.

For the compound `CCN1CCC(N(Cc2ccc(F)cc2)C(=O)Nc2ccc(C)c(F)c2)CC1`, the activity change, negative = inhibition stood at 5.5%. For the compound `COc1ccc(-c2ccc(CCC(=O)O)n2-c2ccccc2O)cc1`, the activity change, negative = inhibition is -2.33%.

For `Cc1ccc(NC(=O)c2nc(S(=O)(=O)Cc3ccc(F)cc3)ncc2Cl)cc1C`, the Potency is 11.7 µM (active). For the compound `CCN1CCOC(=O)C1CC(=O)Nc1ccc(Br)cc1` (stereo not drawn), the activity change, negative = inhibition is -3.02%. Take `CS(=O)c1ccc(-c2nc(-c3ccc(F)cc3)c(-c3ccncc3)[nH]2)cc1` (stereo not drawn): the activity change, negative = inhibition was -5.71%. Consider `CC1=Nc2cc(C(=O)NC3CCCC3)ccc2Sc2ccc(Br)cc21`, for which the activity change, negative = inhibition is -107%. Same read-out and setting: to `O=C(c1ccco1)n1nc(-c2ccc(Cl)cc2)nc1NCc1ccccc1` belongs -47.3%. For the compound `CCCCOc1ccc(Cn2c(=O)sc3ccccc32)cc1`, the activity change, negative = inhibition is -17%. For the compound `COc1ccc(NC(=O)C(NC(=O)/C=C\c2ccc3c(c2)OCO3)c2ccccc2)cc1` (stereo not drawn), the Potency is 11.7 µM (active). Take `CCCc1oc2ccc(NS(=O)(=O)c3ccc(OCC)cc3)cc2c1C(=O)OCC`: the Potency is 4.14 µM (active). On to `COc1ccc2c(CNCCc3cccs3)c(C(=O)O)n(Cc3ccc(F)cc3Cl)c2c1`, for which the activity change, negative = inhibition is -51.9%. With `Cc1ccccc1CN1C(=O)C(O)(CC(=O)c2ccccc2)c2cc(Cl)ccc21` (stereo not drawn), the activity change, negative = inhibition was -65.2%. Turning to `O=c1c(-c2cc(-c3ccc(F)cc3)nc3c2COc2ccc(Cl)cc2-3)coc2ccc(F)cc12`, the activity change, negative = inhibition was 7.23%. On to `CC1C(=O)Nc2ccc(S(=O)(=O)Nc3ccccc3Br)cc2NC1=O` (stereo not drawn), for which the activity change, negative = inhibition was found to be 8.5%. As to `Cc1ccc(C)c(N2CCN(CCCNC(=O)c3nnc(Cc4ccc(F)cc4Cl)o3)CC2)c1`, the Potency was 10.4 µM (active). For the compound `COc1ccc(-c2nc(S(=O)(=O)c3ccc(Cl)cc3)c(N3CCCCCC3)o2)cc1`, the activity change, negative = inhibition amounted to 2.12%. As for `COc1ccc(NC(=O)CSc2c3c(nc4ccccc24)CCC3)c(OC)c1`, the activity change, negative = inhibition stood at 11.1%.

For `CCOC(=O)c1c(NC(=O)c2cc(CC)on2)sc(C(C)=O)c1C`, the activity change, negative = inhibition stood at 12%.
